Assay outcomes from PubChem.
Rows were chosen to be rich in hits. Some 3.6% of all compounds tested hit in one or more screens of this group.
CF NFkB inh: cystic fibrosis NF-kB activation inhibition; KKLEB NF-kB-GFP reporter, PAF-induced, GFP fluorescence overnight; inhibition, % at 5 µM; 0.86% of 360,000 active; AID 588850;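 active means at least 50% inhibition at 5 µM, scaled per plate between neutral and stimulator controls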;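 further: PAF is a Pseudomonas aeruginosa culture filtrate used as stimulus; plate controls were PAF-stimulated DMSO wells for no effect and unstimulated DMSO wells for full effect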
Mdm2-MdmX inh: disrupts the human Mdm2-MdmX interaction; O15151+Q00987; SaOS-2 split-luciferase Mdm2/MdmX complementation, luminescence; inhibition, % at 8 µM; 3% of 330,000 active; AID 485346;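 active means inhibition of at least 50% at 8 µM in the primary screen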
Target sequence (O15151 whole entry, looked up): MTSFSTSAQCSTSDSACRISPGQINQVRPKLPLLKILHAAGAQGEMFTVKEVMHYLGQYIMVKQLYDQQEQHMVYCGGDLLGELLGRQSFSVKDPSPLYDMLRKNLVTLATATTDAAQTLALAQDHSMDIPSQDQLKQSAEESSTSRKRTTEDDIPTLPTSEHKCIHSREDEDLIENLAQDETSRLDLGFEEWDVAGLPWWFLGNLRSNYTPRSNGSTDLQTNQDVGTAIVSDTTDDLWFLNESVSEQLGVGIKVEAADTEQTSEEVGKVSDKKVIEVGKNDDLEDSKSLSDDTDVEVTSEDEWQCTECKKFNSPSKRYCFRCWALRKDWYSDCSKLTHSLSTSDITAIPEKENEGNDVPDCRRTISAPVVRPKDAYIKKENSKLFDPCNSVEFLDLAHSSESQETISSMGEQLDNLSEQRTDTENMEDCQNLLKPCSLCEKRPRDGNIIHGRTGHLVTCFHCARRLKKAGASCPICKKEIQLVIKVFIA
Target sequence (Q00987 whole entry, looked up): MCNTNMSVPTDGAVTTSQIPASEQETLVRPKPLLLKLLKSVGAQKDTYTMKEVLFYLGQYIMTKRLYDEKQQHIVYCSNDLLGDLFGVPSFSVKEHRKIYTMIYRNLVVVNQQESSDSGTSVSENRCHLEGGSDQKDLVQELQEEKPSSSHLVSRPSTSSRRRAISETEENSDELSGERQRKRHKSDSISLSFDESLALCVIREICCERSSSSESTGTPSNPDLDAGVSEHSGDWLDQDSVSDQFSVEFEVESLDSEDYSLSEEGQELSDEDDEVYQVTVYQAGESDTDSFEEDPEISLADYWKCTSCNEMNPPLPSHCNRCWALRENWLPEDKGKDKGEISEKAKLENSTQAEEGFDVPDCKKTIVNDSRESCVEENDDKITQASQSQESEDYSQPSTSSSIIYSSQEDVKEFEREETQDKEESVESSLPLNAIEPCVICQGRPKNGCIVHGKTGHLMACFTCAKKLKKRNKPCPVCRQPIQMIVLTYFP
Peg3 prom inh: reduces Peg3 promoter-driven luciferase expression in HeLa; HeLa PEG-Prom luciferase reporter, luminescence, overnight; inhibition, % at 20 µM; 1.7% of 360,000 active; AID 588405;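 active means inhibition of at least 50% at 20 µM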
HSP90 inh: HSP90 refolding inhibition in rabbit reticulocyte lysate | 0.91% of 290,000 active | luciferase refolding luminescence, 3 h | inhibition, % at 5.6 µM;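 active means inhibition above the screen-wide mean plus 3 SD, computed separately per campaign, cut at about 16% in these data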;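 further: 0% = DMSO wells and 100% = 60 µM geldanamycin wells; inhibitors lower the luminescence because luciferase stays unfolded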
LGR2 antag: blocks bursicon-induced cAMP signaling via Drosophila LGR2. HEK293 LGR2, CRE-luciferase, bursicon-stimulated, 4 h. inhibition, % at 9.99 µM. 0.35% of 380,000 active. AID 720647;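 active means drop in luminescence signal, shown as inhibition above about 50% in the replicate tests, limit read from the data, passing the limit was not always enough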;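 further: agonist challenge used bursicon conditioned medium at about half maximal strength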
KKLEB tox: counter-screen for CF NF-kB inhibitors: cytotoxicity. KKLEB CF airway cells viability, ATPlite luminescence, overnight; hits give low values; cells stimulated with P. aeruginosa culture filtrate. activity change (cytotoxicity), % at 5 µM. 0.36% of 360,000 active. AID 602141;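 active means corrected activity change at or below -50% at 5 µM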
Mdm2 MdmX conf: human Mdm2/MdmX binding inhibition, confirmed. shares compounds with Mdm2-MdmX inh. luminescent assay. inhibition, % at 8 µM. 55% of 10,000 active; in the data active means inhibition above about 40%
Full FLuc ctr: counter-screen for Mdm2/MdmX inhibitors: full-length luciferase; shares compounds with Mdm2-MdmX inh; SaOS-2 full-length luciferase counterscreen, luminescence; inhibition, % at 8 µM; 77% of 6,200 active;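 active means mean inhibition at 8 µM reaching about 37%, which flags the compound as non-specific, limit read from the data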;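 further: p53-null SaOS-2 cells with luciferase driven by a doxycycline-inducible promoter; compound on cells about two nights before reading with doxycycline added after day one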
The depositor's hits bear a star; ? = inconclusive; . = not tested or not shown.

SMILES | CF NFkB inh | Mdm2-MdmX inh | Peg3 prom inh | HSP90 inh | LGR2 antag | KKLEB tox | Mdm2 MdmX conf | Full FLuc ctr
Cc1ccc(C(=O)CSc2nnc(-c3ccc4[nH]c(C)c(C)c4c3)o2)cc1C | 17 | 51* | 26 | 0 | -4 | -41 | 9 | .
C/C(=N\Nc1nc2ccccc2nc1C)c1ccccc1O | -8 | 17 | -33 | 7 | -21 | -3 | . | .
COc1ccc(Cl)cc1-c1nc(-c2ccc(Br)o2)no1 | 36 | 51* | -29 | 1 | -8 | -25 | 20 | .
O=C(N/N=C\c1ccc([N+](=O)[O-])s1)C1COc2ccccc2O1 (stereo not drawn) | 14 | 51* | 2 | -2 | 11 | 4 | 55* | 87*
Cc1cc(C)c(-c2csc(NC(=O)c3n[nH]c(=O)c4ccccc34)n2)c(C)c1 | 6 | 60* | 17 | -2 | 8 | -2 | 62* | 68*
CCC(=O)N1CC2(CN(Cc3ccncc3)C2)c2c(n(C)c3cc(OC)ccc23)[C@H]1CO | . | . | . | . | -15 | . | . | .
Cc1[nH]c(=O)[nH]c(=O)c1CSc1nnc([C@@H](NC(=O)OC(C)(C)C)C(C)C)o1 | 7 | 84* | 12 | -1 | . | 2 | 3 | .
COc1ccccc1C#Cc1ccc2c(c1)[C@H]1[C@H](CCN1S(=O)(=O)c1ccc(C)cc1)[C@@H](CO)N2 | . | . | . | . | 12 | . | . | .
S=c1nccc(-c2ccc3c(c2)CCO3)[nH]1 | 0 | 13 | -43 | 0 | 4 | 11 | . | .
CO[C@H]1CN(C)C(=O)c2cc(NC(=O)NC(C)C)ccc2OC[C@H](C)N(CC2CC2)C[C@H]1C | . | . | . | . | -14 | . | . | .
Cc1ccc(-c2csc3ncnc(N4CCN(S(=O)(=O)c5cccs5)CC4)c23)cc1 | 23 | 51* | 29 | . | . | -12 | 18 | .
COc1cccc(NC(=O)N(C)C[C@@H]2OCc3ccccc3-c3c(n(C)c4ccccc34)C(=O)N([C@H](C)CO)C[C@@H]2C)c1 | . | . | . | . | -8 | . | . | .
CCc1cc(=O)oc2c(CN3CCN(C)CC3)c(O)ccc12 | -1 | 20 | -9 | 5 | 15 | -2 | . | .
CNC(=O)C[C@@H]1CC[C@H]2[C@H](COc3ccc(NS(=O)(=O)c4ccccc4C)cc3C(=O)N2C)O1 | . | . | . | . | 14 | . | . | .
CCn1c(Cl)c(C=O)s/c1=N\S(=O)(=O)c1ccccc1 | 88* | 100* | 105* | 3 | ? | -85* | 98* | 51*
NC(N)=N/N=C/c1ccc(Br)cc1 | 2 | 54* | 44 | -1 | -17 | -14 | 58* | 57*
C[C@H]1CN([C@@H](C)CO)C(=O)c2cc(C#CC3CCCCC3)cnc2O[C@@H]1CN(C)S(=O)(=O)c1ccc(F)cc1 | . | . | . | . | 18 | . | . | .
COc1ccc2nc(N/C(N)=N/C(=S)Nc3ccccc3)nc(C)c2c1 | -47 | 26 | -76 | 0 | . | 2 | . | .
Cc1cc(C(C)(C)CC(C)(C)C)ccc1OCCOCC[N+](C)(C)Cc1ccccc1 | 63* | 100* | 102* | . | 38 | -22 | 96* | 54*
CO[C@@H]1CN(C)C(=O)c2ccc(NC(C)=O)cc2OC[C@H](C)N(Cc2ccc(F)cc2)C[C@@H]1C | . | . | . | . | 6 | . | . | .
COCC(=O)N(C)C[C@@H]1Oc2ncc(-c3ccccc3F)cc2C(=O)N([C@@H](C)CO)C[C@@H]1C | . | . | . | . | 1 | . | . | .
C[C@H](CO)N1C[C@H](C)[C@@H](CN(C)C(=O)Cc2ccccn2)Oc2ncc(C#CC3CC3)cc2C1=O | . | . | . | . | 0 | . | . | .
Cc1ccc(-c2nc3ncccc3o2)cc1NC(=O)c1sc2ccccc2c1Cl | -2 | 83* | 78* | -3 | -1 | -1 | 26 | .
C[C@H]1CN([C@@H](C)CO)C(=O)c2cccc(NS(=O)(=O)c3cccs3)c2O[C@H]1CN(C)C | . | . | . | . | 13 | . | . | .
Cc1ccc(Nc2cc(C)nn2-c2nc(C)cc(=O)[nH]2)cc1 | 52* | 98* | 108* | 0 | . | 32 | 100* | 2
CCOC(=O)c1ccc(-c2c(-c3cc(OC)c(OC)c(OC)c3)noc2C)cc1F | 34 | 62* | 9 | 2 | -29 | -30 | 52* | 89*
